# Assay results as given in PubChem BioAssay (EPA / NIEHS).
# Where a structure was tested more than once in an assay, its records may differ in their call. Active and inactive are the calls of the source. How the source made its calls: active means hit-call score of the fitted dose curve at least 0.9, where 1 is the maximum; inactive means score below 0.9.
# Assay: ATG_TAL_CIS: Attagene CIS-FACTORIAL HepG2 Assay for human TAL Basal Promoter (AID 2282966)
# Conditions: HepG2 Attagene cis-factorial TAL promoter reporter; actives raise or lower the signal
# Protocol: ATG_CIS is a cell-based, multiplexed-readout assay that uses HepG2, a human liver cell line, with measurements taken at 24 hours after chemical dosing in a 24-well plate.ATG_TAL_CIS is one of 52 assay component(s) measured or calculated from the ATG_CIS assay. It is designed to make measurements of mRNA induction, a form of inducible reporter, as detected with fluorescence intensity signals by Reverse transcription polymerase chain reaction (RT-PCR) and Capillary electrophoresis technology.Data from the assay component ATG_TAL_CIS was analyzed into 1 assay endpoint. This assay endpoint, ATG_TAL_CIS, was analyzed with bidirectional fitting relative to DMSO as the negative control and baseline of activity. Using a type of inducible reporter, measures of mRNA for gain or loss-of-signal activity can be used to understand the background control at the transcription factor-level as they relate to the gene . Furthermore, this assay endpoint can be referred to as a secondary readout, because this assay has produced multiple assay endpoints where this one serves a background control function. To generalize the intended target to other relatable targets, this assay endpoint is annotated to the background measurement intended target family, where the subfamily is internal marker.
# Human liver HepG2 cells are transiently transfected with multiple reporter transcription units (MRTUs) in 6-well plates using FuGene 6 reagent (Roche; 3 ml FuGene/1 mg DNA). The MRTU constructs are regulated by a cis-regulating element (promoter). […] A major difference between the CIS and TRANS system is that in CIS activities of endogenous TFs are measured, whereas the TRANS assay evaluates changes in activities of exogenous, chimeric NR-Gal4 proteins. […] At the end of 24 hour incubation, total RNA was isolated using TriZol reagent (Invitrogen). The isolated RNA is then reverse-transcribed using oligo(dT) primer and Mo-MLV reverse transcriptase (Invitrogen) with DNAse I (Ambion) treatment for 30 min. The one-tenth of the produced cDNA was amplified by PCR using Taq DNA polymerase (Invitrogen) and two reporter sequence-specific primers. The PCR products were fluorescently labeled by primer extension with 6-arboxyfluorescein (6-FAM) 5'-labeled reporter sequence-specific primer (2 min at 95 C, 20 s at 68 C and 10 min at 72 C) and these products were digested with 5U of HpaI (New England Biolabs) for 2h at 37 C. The fragments were purified using Qiaquick PCR columns (Qiagen), analyzed on an ABI 3130xL genetic analyzer (Applied Biosystems) with peak positions identified by using a set of X-rhodamine (ROX)-labeled MapMarker1000 molecular weight standards (BioVentures). The raw capillary electrophoresis data was processed using Attagraph software (Attagene).
SMILES,outcome,AC50
c1cc[c]([Hg][c]2ccccc2)cc1,inactive,–
CCOP(=S)(OCC)Oc1nc(Cl)c(Cl)cc1Cl,inactive,–
ClC(Cl)=C(Cl)C(Cl)=C(Cl)Cl,inactive,–
C1CCC(NC2CCCCC2)CC1,inactive,–
CC1(C)CCC(Cc2ccc(Cl)cc2)C1(O)Cn1cncn1 (stereo not given),inactive,–
C=CC(=O)N(C)C,inactive,–
CCCCP(CCCC)CCCC,inactive,–
O=Cc1cccc(Oc2ccccc2)c1,inactive,–
COc1cc2c(cc1OC)[C@@]13CCN4CC5=CCO[C@H]6CC(=O)N2[C@H]1[C@H]6[C@H]5C[C@H]43,inactive,–
CC(Br)C(=O)O (stereo not given),inactive,–
OCC(O)CCl (stereo not given),inactive,–
O=C1CCCN1,inactive,–
CN(CCCC(=O)c1cccnc1)N=O,inactive,–
N#CN=C(N)N,inactive,–
CC(C#N)CCC#N (stereo not given),inactive,–
O=C1C(Cl)=C(Cl)C(=O)c2ccccc21,inactive,–
CCOP(=O)(CN(CCO)CCO)OCC,inactive,–
C[C@@H](Oc1ccc(Cl)cc1Cl)C(=O)O,inactive,–
C[C@]12CCC(=O)C[C@@H]1CC[C@@H]1[C@@H]2CC[C@]2(C)[C@@H](O)CC[C@@H]12,inactive,–
CCN1CCC2(CC1)COc1cc3c(cc12)N(C(=O)c1ccc(-c2ccc(-c4nnc(C)o4)cc2C)cc1)CC3,inactive,–

SMILES,outcome,AC50
O=CC=O,inactive,–
CC(C)c1cccc(C(C)C)c1O,inactive,–
Nc1ccc(N=Nc2ccc(-c3ccc(N=Nc4c(S(=O)(=O)O)cc5cc(S(=O)(=O)O)c(N=Nc6ccccc6)c(O)c5c4N)cc3)cc2)c(N)c1,inactive,–
C(=NC1CCCCC1)=NC1CCCCC1,inactive,–
CCc1ccccc1N,inactive,–
C[C@@H]1C[C@@H]([C@H](O)CC2CC(=O)NC(=O)C2)C(=O)[C@@H](C)C1,inactive,191 nM (active)
CC(C)(c1ccccc1)c1ccc(O)c(C(C)(C)c2ccccc2)c1,inactive,–
CC(C)CCCCCCOC(=O)c1ccccc1C(=O)OCCCCCCC(C)C,inactive,–
ClCc1cccnc1,inactive,–
ClCCBr,inactive,–
Oc1ccc(-c2ccccc2)cc1,inactive,–
CCCCOCCOC(C)=O,inactive,–
O=C(O)C(F)(F)C(F)(F)C(F)(F)C(F)(F)C(F)(F)C(F)(F)F,inactive,–
O=C(O)C(Cl)(Cl)Cl,inactive,–
CC(=O)OC(c1ccccc1)C(Cl)(Cl)Cl (stereo not given),inactive,–
CNC(=O)O/N=C/C(C)(C)S(C)=O (stereo not given),inactive,–
Fc1ccc(C2(Cn3cncn3)OC2c2ccccc2Cl)cc1 (stereo not given),inactive,–
O=P(O)(O)CN(CP(=O)(O)O)CP(=O)(O)O,inactive,–
Cl/C=C/Cl,inactive,–
